The supplement of paper PMC6992640
± gives the standard deviation of the averaged measurements.

The compounds below were run on HCI03 (cells of an ER-positive luminal breast cancer xenograft) (assay: cell viability (% of vehicle); higher = less cytotoxic). Details: 10 µM; 72 h.
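Further: PDX cells carrying CMV promoter-driven luciferase, viability read as total photon flux per second by IVIS imaging following D-luciferin, vehicle control 0.1% DMSO.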

Point of comparison: `Cc1cc(C2CCCCC2)n(O)c(=O)c1` [Ciclopirox], cell viability 67.7. Against it:
- NCCCCC(NC(CCc1ccccc1)C(=O)O)C(=O)N1CCCC1C(=O)O.O.O (configuration not stated) [Lisinopril dihydrate] — higher, 137
- NC(=O)C1CCCc2c1[nH]c1ccc(Cl)cc21 (configuration not stated) — higher, 182
- CC(=O)O[C@@]12CO[C@@H]1C[C@H](O)[C@@]1(C)C(=O)[C@H](O)C3=C(C)[C@@H](OC(=O)[C@H](O)[C@@H](NC(=O)OC(C)(C)C)c4ccccc4)C[C@@](O)([C@@H](OC(=O)c4ccccc4)[C@H]21)C3(C)C [Docetaxel] — higher, 106
- COc1c(C)c2c(c(O)c1CC=C(C)CCC(=O)O)C(=O)OC2 [Mycophenolic acid] — higher, 93.3
- CC(=O)N1CCN(c2ccc(OCC3COC(Cn4ccnc4)(c4ccc(Cl)cc4Cl)O3)cc2)CC1 (single isomer, unassigned; (+)) [(+)-Ketoconazole] — higher, 119
- CC1COc2c(N3CCN(C)CC3)c(F)cc3c(=O)c(C(=O)O)cn1c23 (configuration not stated) [Ofloxacin] — higher, 173
- NC(N)=NS(=O)(=O)c1ccc(N)cc1 [Sulfaguanidine] — higher, 135
- Cl.NC12CC3CC(CC(C3)C1)C2 [Amantadine HCl] — higher, 117
- CCOc1nc2cccc(C(=O)OCc3oc(=O)oc3C)c2n1Cc1ccc(-c2ccccc2-c2nc(=O)o[nH]2)cc1 [Azilsartan Medoxomil] — higher, 162
- NNC(=O)c1ccncc1.Nc1ccc(C(=O)O)c(O)c1 [Pasiniazid] — higher, 111
- CCOc1cc(N)c(Cl)cc1C(=O)NCC1CN(Cc2ccc(F)cc2)CCO1.O=C(O)CC(O)(CC(=O)O)C(=O)O (configuration not stated) [Mosapride Citrate] — higher, 110
- Cc1cc(C2CCCCC2)n(O)c(=O)c1.NCCO [Ciclopirox ethanolamine] — lower, 60.3
- Nc1cccc2c1C(=O)N(C1CCC(=O)NC1=O)C2=O (configuration not stated) [Pomalidomide (CC-4047)] — higher, 126
- COC1C(OC(N)=O)C(O)C(Oc2ccc3c(O)c(NC(=O)c4ccc([O-])c(CC=C(C)C)c4)c(=O)oc3c2C)OC1(C)C.[Na+] (configuration not stated) [Novobiocin Sodium] — higher, 153
- O=C1NC(=O)[C@@H](c2c[nH]c3ccccc23)[C@H]1c1cn2c3c(cccc13)CCC2 [Tivantinib (ARQ 197)] — higher, 81
- CNCc1ccc(-c2[nH]c3cc(F)cc4c3c2CCNC4=O)cc1.O=P(O)(O)O — higher, 104
- CC(=O)N[C@H](Cc1ccc2ccccc2c1)C(=O)N[C@H](Cc1ccc(Cl)cc1)C(=O)N[C@H](Cc1cccnc1)C(=O)N[C@@H](CO)C(=O)N[C@@H](Cc1ccc(O)cc1)C(=O)N[C@H](CCCNC(N)=O)C(=O)N[C@@H](CC(C)C)C(=O)N[C@@H](CCCNC(=N)N)C(=O)N1CCC[C@H]1C(=O)N[C@H](C)C(N)=O [Cetrorelix] — higher, 131
- COc1ccc(C=Cc2cc(OC)c(OC)c(OC)c2)cc1OP(=O)([O-])[O-].[Na+].[Na+] [Fosbretabulin (Combretastatin A4 Phosphate (CA4P)) Disodium] — higher, 115
- COC(=O)NC(C(=O)NC(Cc1ccccc1)C(O)CN(Cc1ccc(-c2ccccn2)cc1)NC(=O)C(NC(=O)OC)C(C)(C)C)C(C)(C)C.O=S(=O)(O)O (configuration not stated) — higher, 135
- NC(=O)N1CCC(CC(=O)N2CCC(C3c4ncc(Br)cc4CCc4cc(Cl)cc(Br)c43)CC2)CC1 (configuration not stated) [Lonafarnib] — higher, 121
- C#C[C@]1(O)CC[C@H]2[C@@H]3CCC4=CCCC[C@@H]4[C@H]3C(=C)C[C@@]21CC [Desogestrel] — higher, 146

These compounds were tested on HCI09 (cells of a triple-negative luminal androgen receptor type breast cancer xenograft) in the same assay as above. Details: 10 µM; 72 h.

Point of comparison: `NC(=O)C1CCCc2c1[nH]c1ccc(Cl)cc21` (configuration not stated), cell viability 102 ± 2.3. Against it:
- Cc1ccc(-n2[nH]c(C)c(NN=C3C=CC=C(c4cccc(C(=O)O)c4)C3=O)c2=O)cc1C.NCCO.NCCO [Eltrombopag Olamine] — lower, 26.4 ± 4
- CCN1CCN(c2cc3c(cc2F)c(=O)c(C(=O)O)cn3C2CC2)CC1 [Enrofloxacin] — within error, 99.9 ± 18
- C[N+]1(C)C2CCC1CC(OC(=O)C(O)c1ccccc1)C2.[Br-] (configuration not stated) [Homatropine Methylbromide] — within error, 89.8 ± 18
- COc1ccc(C2CNC(=O)C2)cc1OC1CCCC1 (stereo not drawn) [S- (+)-Rolipram] — within error, 94.4 ± 32
- CO[C@H]1/C=C/O[C@@]2(C)Oc3c(C)c(O)c4c(O)c(c5c(nc6cc(C)ccn65)c4c3C2=O)NC(=O)/C(C)=C\C=C\[C@H](C)[C@H](O)[C@@H](C)[C@H](O)[C@@H](C)[C@H](OC(C)=O)[C@@H]1C [Rifaximin (Xifaxan)] — within error, 114 ± 43
- CS(=O)(=O)N1CCN(Cc2cc3nc(-c4cccc5[nH]ncc45)nc(N4CCOCC4)c3s2)CC1 — lower, 89.23 ± 0.75
- O=C(O)C1=COC(OC2OC(CO)C(O)C(O)C2O)C2C(CO)=CCC12 (configuration not stated) [Geniposidic acid] — within error, 93.7 ± 17
- CCC(CC)C(NC(C)=O)C1C(N=C(N)N)CC(C(=O)O)C1O (configuration not stated) [Peramivir] — within error, 91.2 ± 18
- CC(C)NCC(O)c1ccc(NS(C)(=O)=O)cc1.Cl (configuration not stated) [Sotalol hydrochloride] — higher, 109 ± 2.9
- Cc1cc(NS(=O)(=O)c2ccc(N)cc2)no1 [Sulfamethoxazole] — within error, 107 ± 30
- CC(C)(O)c1ccccc1CCC(SCC1(CC(=O)[O-])CC1)c1cccc(C=Cc2ccc3ccc(Cl)cc3n2)c1.[Na+] (configuration not stated) [Montelukast Sodium] — within error, 83.3 ± 85
- CCC(C)C(=O)OC1CC(C)C=C2C=CC(C)C(CCC3CC(O)CC(=O)O3)C21 (configuration not stated) [Lovastatin] — within error, 88.2 ± 12
- Nc1nc(Cl)nc2c1ncn2C1OC(CO)C(O)C1F (configuration not stated) [Clofarabine] — within error, 141 ± 70
- CC(=O)[N-]S(=O)(=O)c1ccc(N)cc1.[Na+] [Sulfacetamide Sodium] — within error, 87.3 ± 15
- Cc1cccc(C)c1NC(=O)C1CCCCN1C.Cl (configuration not stated) [Mepivacaine HCl] — lower, 97.91 ± 0.71
- Cc1onc(-c2ccccc2Cl)c1C(=O)NC1C(=O)N2C1SC(C)(C)C2C(=O)[O-].O.[Na+] (configuration not stated) [Cloxacillin Sodium] — within error, 161 ± 95
- CN1CCC(=C2c3ccccc3C=Cc3ccccc32)CC1.Cl [Cyproheptadine hydrochloride] — lower, 83.3 ± 9
- NCCCCC(NC(CCc1ccccc1)C(=O)O)C(=O)N1CCCC1C(=O)O.O.O (configuration not stated) [Lisinopril dihydrate] — within error, 106 ± 19
- CC(=O)O[C@@]12CO[C@@H]1C[C@H](O)[C@@]1(C)C(=O)[C@H](O)C3=C(C)[C@@H](OC(=O)[C@H](O)[C@@H](NC(=O)OC(C)(C)C)c4ccccc4)C[C@@](O)([C@@H](OC(=O)c4ccccc4)[C@H]21)C3(C)C [Docetaxel] — within error, 99.9 ± 18
- COc1c(C)c2c(c(O)c1CC=C(C)CCC(=O)O)C(=O)OC2 [Mycophenolic acid] — lower, 77.8 ± 17
- CC(=O)N1CCN(c2ccc(OCC3COC(Cn4ccnc4)(c4ccc(Cl)cc4Cl)O3)cc2)CC1 (single isomer, unassigned; (+)) [(+)-Ketoconazole] — lower, 29.5 ± 5.5
- CC1COc2c(N3CCN(C)CC3)c(F)cc3c(=O)c(C(=O)O)cn1c23 (configuration not stated) [Ofloxacin] — higher, 135 ± 18
- NC(N)=NS(=O)(=O)c1ccc(N)cc1 [Sulfaguanidine] — within error, 88.6 ± 12
- Cc1cc(C2CCCCC2)n(O)c(=O)c1 [Ciclopirox] — lower, 26.8 ± 3.4
- Cl.NC12CC3CC(CC(C3)C1)C2 [Amantadine HCl] — within error, 104 ± 1.4
- CCOc1nc2cccc(C(=O)OCc3oc(=O)oc3C)c2n1Cc1ccc(-c2ccccc2-c2nc(=O)o[nH]2)cc1 [Azilsartan Medoxomil] — higher, 107 ± 2.2
- NNC(=O)c1ccncc1.Nc1ccc(C(=O)O)c(O)c1 [Pasiniazid] — within error, 127 ± 61
- CCOc1cc(N)c(Cl)cc1C(=O)NCC1CN(Cc2ccc(F)cc2)CCO1.O=C(O)CC(O)(CC(=O)O)C(=O)O (configuration not stated) [Mosapride Citrate] — lower, 83.1 ± 9.6
- Cc1cc(C2CCCCC2)n(O)c(=O)c1.NCCO [Ciclopirox ethanolamine] — lower, 31.7 ± 9.4
- Nc1cccc2c1C(=O)N(C1CCC(=O)NC1=O)C2=O (configuration not stated) [Pomalidomide (CC-4047)] — lower, 87.9 ± 2.9
- COC1C(OC(N)=O)C(O)C(Oc2ccc3c(O)c(NC(=O)c4ccc([O-])c(CC=C(C)C)c4)c(=O)oc3c2C)OC1(C)C.[Na+] (configuration not stated) [Novobiocin Sodium] — lower, 93.1 ± 5.1
- O=C1NC(=O)[C@@H](c2c[nH]c3ccccc23)[C@H]1c1cn2c3c(cccc13)CCC2 [Tivantinib (ARQ 197)] — lower, 51.5 ± 4.9
- CNCc1ccc(-c2[nH]c3cc(F)cc4c3c2CCNC4=O)cc1.O=P(O)(O)O — lower, 76 ± 12
- CC(=O)N[C@H](Cc1ccc2ccccc2c1)C(=O)N[C@H](Cc1ccc(Cl)cc1)C(=O)N[C@H](Cc1cccnc1)C(=O)N[C@@H](CO)C(=O)N[C@@H](Cc1ccc(O)cc1)C(=O)N[C@H](CCCNC(N)=O)C(=O)N[C@@H](CC(C)C)C(=O)N[C@@H](CCCNC(=N)N)C(=O)N1CCC[C@H]1C(=O)N[C@H](C)C(N)=O [Cetrorelix] — within error, 96.7 ± 19
